These results are taken from PubChem BioAssay AID504444 (National Center for Advancing Translational Sciences (NCATS), 2011).

Screen size: about 360,000 compounds; about 7,500 (2.1%) were called active. Where a call stands in place of a potency, no number is given. Another 20% or so got no clear call; they are omitted. Many of the other results were omitted from the sample, so actives are more common in it than they were. Unmarked numbers belong to inactive results. The call rests on the fitted dose curve; in most records, active means well fitted inhibition curve with a large enough effect; inconclusive means small, poorly fitted or top-dose-only effect, or effect the other way; inactive means flat fitted curve, though single readings scatter.
Potency means the concentration at half of the fitted maximal effect.

This test is described as follows: Nrf2 qHTS screen for inhibitors. Further: nearly all actives have a fitted effect of over 60% in size. The settings on record: A549 ARE-Fluc reporter, luciferase luminescence, 18-24 h; series mostly up to 46 µM. The text has this: NIH Molecular Libraries Probe Production Network [MLPCN]
NIH Chemical Genomics Center [NCGC]
Assay Provider: Shyam Biswal, Johns Hopkins University
Nrf2 is a transcription factor that maintains cellular redox homoestasis and protects cells from xenobiotics. Nrf2 binds to the antioxidant response element (ARE) to induce gene expression of a broad spectrum of genes that encode for antioxidants. […] Finding a small molecule that act as an inhibitor of Nrf2 function would represent a novel therapeutic target that could lead to improvement in survival of patients undergoing chemo- and/or radio- therapy.
This is the Nrf2 activity measured in the luminescent read.
1. Shibata, T., et al., Genetic Alteration of Keap1 Confers Constitutive Nrf2 Activation and Resistance to Chemotherapy in Gallbladder Cancer. Gastroenterology, 2008.
2. Sjoblom, T., et al., The consensus coding sequences of human breast and colorectal cancers. Science, 2006. 314(5797): p. 268-74.
NCGC Assay Protocol Summary:
A concentration-response assay was performed with A549 ARE_Fluc cells which are suspended in 5% FBS OPTI-MEM. Five uL were dispensed into 1536-well white TC-treated plate using the Kalypsys dispenser to achieve a density of 5000 cells/well in all columns except column 1. The plate is incubated at 37deg C at 5% CO2 for 2 hours before 23 nL of compounds are added with the Kalypsys pin tool equipped with a 1,536-pin array containing 10-nL slotted pins (FP1S10, 0.457-mm diameter, 50.8 mm long; V&P Scientific). The control compounds Budesonide and Staurosporine are both added at a concentration of 2mM and Budesonide is also added as a 1:10 titration, starting at 200uM, to achieve dose-response. After an 18-24 hour incubation at 37deg C at 5% CO2, 5ul of medium is added to column 1. Afterwards 1ul of 5x of CellTiter-Fluor (Promega) is added to every well. The plate is then incubated at 37deg C at 5% CO2 for 30 minutes before they are read on the ViewLux (Perkin Elmer) for a fluorescent read Ex=405(10)/Em=525(10) for a 3 second exposure, 2x binning, and high gain. Then 3 uL of 3x BugLite is dispensed into all wells and the plate is incubated at ambient room temperature for 15 minutes. Afterwards another ViewLux read is performed using the clear filter to get a luminescent read with the settings of 40 second exposure, 2x binning, and high gain. Cytotoxicity is assessed through the first fluorescent read and then biochemical activity against Nrf2 is measured in the luminescent read.
In general terms: Quantitative high-throughput screening tests each substance at several concentrations.
Regarding `CC[C@]12c3[nH]c4ccc(OC)cc4c3CCN1C(=O)C(CC(=O)NCc1ccco1)C[C@@H]2C(=O)N1CCN(C(=O)C2CC2)CC1` (some centres not stated), the Potency result is “inactive”. As for `CC(C)(C)C(=O)Nc1cccc(-c2ccc[nH]2)n1`, the Potency result was “inactive”.

Regarding `O=C(Nc1ccc(Cl)cc1)Nc1ccc(C(=O)N2CCOCC2)cc1`, the Potency entry is “inactive”. As for `O=C(OCCOc1ccccc1Cl)c1cc(S(=O)(=O)N2CCCCC2)ccc1N1CCOCC1`, the Potency is 6.51 µM (active). The same measure, in the same setting: to `CCOC(=O)C1=CN(Cc2ccc(Br)cc2)S(=O)(=O)N(C)C1C` (configuration not stated) belongs “inactive”; to `Cc1ccc(C)c(S(=O)(=O)N2CCN(C(=O)Nc3ccccc3)CC2)c1`, “inactive”.

For `COc1cccc(CNS(=O)(=O)c2ccc3c(c2)CC(C)N3C(=O)C2CCC2)c1` (configuration not stated), the Potency was 11.6 µM (active). Consider `CCOc1ccc(S(=O)(=O)N2CCCCC2)cc1NC(=O)CN1CCCC1c1cccs1` (configuration not stated), for which the Potency is 8.2 µM (active). `Cc1c(Cl)cccc1NC(=O)Cn1cc(C(=O)c2cccs2)c2ccccc21`: the Potency was 6.51 µM (active). The same measure, in the same setting: to `O=C(c1ccc(Cl)c(Cl)c1)N1CCCC1` belongs “inactive”; to `CN(C(=O)c1cccc(NC(=O)Cc2cccc(NC(=O)C3CCCN(C(=O)C4CC4)C3)c2)c1)C1CCC1` (configuration not stated), “inactive”; to `CC(C)c1ccc(C2CC(=O)N3CN(C4CCCCC4)CSC3=C2C#N)cc1` (configuration not stated), “inactive”. On to `O=S(=O)(Nc1ccc2nc(N3CCOCC3)sc2c1)c1ccccc1`, for which the Potency entry is “inactive”. Still for that read-out and setting: then `CN(C)c1nc(N)nc(CSc2nnnn2-c2cccc3ccccc23)n1`, with 6.51 µM (active); and `CN1C(=O)C(CC(=O)Nc2ccccc2)S/C1=N/c1nccs1` (configuration not stated), with “inactive”. Take `Cc1ccc(S(=O)(=O)c2c(COC(=O)c3cccc(Cl)c3)c(-c3ccccc3)nn2C)cc1`: the Potency entry was “inactive”. Regarding `O=C(Nc1nnc(S(=O)(=O)N2CCCc3ccccc32)s1)c1cccc(F)c1`, the Potency result was “inactive”.

In the case of `COc1ccccc1C(=O)c1ccccc1C(=O)c1ccccc1`, the Potency result is “inactive”.

In the case of `Cc1ccc(S(=O)(=O)N2CCN(C(=O)c3cccs3)CC2)cc1`, the Potency entry is “inactive”.

For `O=[N+]([O-])c1ccc(NS(=O)(=O)c2ccccc2)c(Cl)c1`, the Potency was 11.6 µM (active). Still for that read-out and setting: then `Cc1n[nH]c(C)c1S(=O)(=O)N1CCCC(C(=O)NCC2COc3ccccc3O2)C1` (configuration not stated), with “inactive”; and `O=C(CCS(=O)(=O)c1ccc2c(c1)NC(=O)CO2)Nc1cccc(C(F)(F)F)c1`, with “inactive”.

For `Cc1cc2c(cc3c(SCc4cccc(Cl)c4)nnc(C)n32)o1`, the Potency result was “inactive”. The same measure, in the same setting: to `COc1ccc(Cl)cc1C=CC=Nc1ccc(S(N)(=O)=O)cc1` belongs “inactive”. Same read-out and setting: to `Cc1ccc(S(=O)(=O)N2CCN(C(=O)COC(=O)/C=C/c3cccc(Cl)c3)CC2)c(C)c1` belongs “inactive”. Same read-out and setting: then `Cc1ccccc1CS(=O)(=O)CC1Nc2ccc(C(=O)NCc3ccc(Cl)cc3)cc2NC1=O` (configuration not stated), with “inactive”; and `COc1ccc(CCNC(=O)COc2cc(C)cc3oc(=O)c(C)c(C)c23)cc1OC`, with “inactive”; and `Cc1onc(-c2c(Cl)cccc2Cl)c1C(=O)NNC(=O)c1c(-c2c(Cl)cccc2Cl)noc1C`, with “inactive”. On to `CCN1CCN(CCNC(=O)c2ccc(/C=C3/Sc4ccccc4N(Cc4cccc(C)c4)C3=O)cc2)CC1`, for which the Potency entry is “inactive”. Still for that read-out and setting: then `CC(=O)NCC(=O)NC1CCCc2c1cnn2-c1ccccc1F` (configuration not stated), with “inactive”; and `CCOC(=O)/C(C#N)=C/c1ccc(N2CCCCC2)cc1`, with “inactive”.

For the compound `CCCCCn1c(=O)[nH]c2cc(C(=O)NCCN(C)CCCC)ccc2c1=O`, the activity change, negative = inhibition was 7.46% [at 9.27 µM]. Turning to `COc1ccccc1-c1noc(-c2ccc(NCc3ccccc3)c([N+](=O)[O-])c2)n1`, the Potency result was “inactive”. With `COc1cccc(C=CC(=O)C=CC=Cc2ccccc2)c1`, the Potency result is “inactive”. Same read-out and setting: then `CCN(C[C@H]1N[C@@](Cc2ccccc2)(C(=O)OC)[C@H]2C(=O)N(Cc3ccccc3)C(=O)[C@@H]12)C(=O)c1ccc(C)cc1`, with “inactive”. On the same count and under the same terms, to `Cc1ccc(-c2nc(CS(=O)(=O)CC(=O)NCc3ccccc3Cl)c(C)o2)cc1` belongs “inactive”; to `CCc1ccccc1OCC(=O)Nc1ccc(C)c(S(=O)(=O)N2CCCCCC2)c1`, 25.9 µM (active).

For `CCOC(=O)C1=C(CN2CCc3ccccc32)NC(=O)NC1c1ccc(Cl)cc1` (configuration not stated), the Potency was 16.4 µM (active). Regarding `CCNC(=O)c1ccc(OCC(=O)Nc2ccc(F)cc2)c(OC)c1`, the Potency result was “inactive”. Take `Cc1ccc(-c2ccc(=O)n(Cc3ccc(F)cc3Cl)n2)cc1`: the Potency entry is “inactive”. Still for that read-out and setting: to `O=C1N[C@H](Cc2c[nH]c3ccccc23)COC(=O)[C@H](Cc2ccc(F)cc2)C/C=C\C[C@H]1CC(=O)N(CCO)Cc1ccccc1` belongs “inactive”; to `O=C(N/N=C/c1ccc(OC(=O)c2ccccc2Cl)cc1)c1ccc(O)cc1`, “inactive”.

As to `COc1ccc(-c2cn3c(n2)sc2cc(C(=O)Nc4ccc(F)cc4)ccc23)cc1`, the Potency entry was “inactive”. As for `COc1cccc(-c2nc(CS(=O)(=O)CC(=O)NCCc3ccc(OC)c(OC)c3)c(C)o2)c1`, the Potency entry is “inactive”. For the compound `COc1ccccc1N1CCN(c2ccc(=O)n(CC(=O)NCc3ccc(OC(C)C)cc3)n2)CC1`, the Potency entry is “inactive”. The same measure, in the same setting: to `Cc1oc2c(c1C(=O)N1CCOCC1)C(=O)c1ccccc1C2=O` belongs 16.4 µM (active); to `CCOc1ccc(NC(=O)c2cn(C3CCCCC3)c(=O)c3c2c2ccccc2n3C)cc1`, “inactive”. On the same count and under the same terms, then `COc1cccc(CNc2ncc(-c3ccccc3)n2C)c1`, with “inactive”; and `CC1CCCN(S(=O)(=O)c2ccc(C(=O)Nc3nnc(-c4ccncc4)o3)cc2)C1` (configuration not stated), with 8.2 µM (active); and `Cc1oc2ccc(O)c(CN3CCCCC3)c2c1C(=O)Nc1cccc(C(F)(F)F)c1`, with “inactive”.

Consider `COc1ccccc1N(CCOc1ccccc1)S(=O)(=O)c1ccccc1`, for which the Potency result is “inactive”. On the same count and under the same terms, to `Cc1ccc(NC(=O)CCCNC(=O)c2ccc(Cl)cc2)cc1S(=O)(=O)N1CCCCC1` belongs 16.4 µM (active). Same read-out and setting: to `Cc1ccc(C)c(N2CCN(CCCNC(=O)Nc3ccc(Cl)cc3)CC2)c1` belongs “inactive”. On the same count and under the same terms, then `CC(=O)c1ccc(NC(=O)CCc2nc(-c3ccc(C)cc3)no2)cc1`, with “inactive”; and `COc1ccc(CNCCCn2cnc3c(OCc4ccccc4)ncnc32)cc1`, with “inactive”; and `Cc1cccc(NS(=O)(=O)c2ccc(C)c(C(=O)NCc3cccnc3)c2)c1`, with “inactive”. With `COc1ccc(-c2cc(NCc3ccc(F)cc3)n3cnnc3n2)cc1`, the Potency entry was “inactive”.
